Source: PubChem BioAssay
MPTP block: blocks calcium-induced mitochondrial swelling; isolated mouse mitochondria, Ca2+ swelling absorbance, 30 min; inhibition, % at 10 µM; actives 1.4% (n = 360,000); AID 602449;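 active = inhibition of 50% or more, scaled per plate between neutral and stimulator controls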
Mdm2 MdmX PPI: inhibitors of human Mdm2/MdmX interaction | SaOS-2 split-luciferase Mdm2/MdmX complementation, luminescence | actives 3% (n = 330,000) | inhibition, % at 8 µM | O15151+Q00987 | AID 485346;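 active = inhibition of at least 50% at 8 µM in the primary screen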
Target sequence (O15151 whole entry, looked up): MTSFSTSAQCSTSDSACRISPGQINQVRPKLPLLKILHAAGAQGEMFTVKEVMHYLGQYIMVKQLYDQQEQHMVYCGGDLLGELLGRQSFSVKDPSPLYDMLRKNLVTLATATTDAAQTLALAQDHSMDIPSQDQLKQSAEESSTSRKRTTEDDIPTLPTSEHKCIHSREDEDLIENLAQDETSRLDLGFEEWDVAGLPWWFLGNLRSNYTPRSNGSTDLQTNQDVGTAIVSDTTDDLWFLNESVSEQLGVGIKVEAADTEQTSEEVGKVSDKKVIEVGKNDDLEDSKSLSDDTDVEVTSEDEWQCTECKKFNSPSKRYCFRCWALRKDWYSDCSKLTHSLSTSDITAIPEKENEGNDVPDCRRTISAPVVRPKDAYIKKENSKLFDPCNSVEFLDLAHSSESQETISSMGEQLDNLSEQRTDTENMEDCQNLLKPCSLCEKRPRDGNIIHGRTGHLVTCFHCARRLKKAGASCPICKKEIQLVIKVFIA
Target sequence (Q00987 whole entry, looked up): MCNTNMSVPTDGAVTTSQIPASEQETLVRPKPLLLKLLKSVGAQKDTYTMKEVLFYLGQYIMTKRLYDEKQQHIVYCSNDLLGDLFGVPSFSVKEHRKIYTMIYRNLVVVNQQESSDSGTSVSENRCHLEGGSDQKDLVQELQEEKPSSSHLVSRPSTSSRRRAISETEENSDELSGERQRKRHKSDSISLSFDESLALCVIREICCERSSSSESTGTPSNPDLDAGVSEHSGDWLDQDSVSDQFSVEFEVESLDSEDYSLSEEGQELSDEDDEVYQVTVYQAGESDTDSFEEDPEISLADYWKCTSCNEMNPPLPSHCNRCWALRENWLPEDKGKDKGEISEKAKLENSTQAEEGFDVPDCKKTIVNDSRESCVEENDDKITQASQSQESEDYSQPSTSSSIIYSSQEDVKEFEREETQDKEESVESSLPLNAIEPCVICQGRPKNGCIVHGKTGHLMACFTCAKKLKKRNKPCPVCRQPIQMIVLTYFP
TIM10 inh: TIM10 yeast growth inhibition; AID 463195; S. cerevisiae TIM10 strain growth, BacTiter-Glo luminescence, 24 h; actives 1.4% (n = 330,000); inhibition, % at 10 µM;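 active = inhibition of 40% or more at the single tested concentration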;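 also: wild-type TIM10 isogenic control strain grown at permissive 25 °C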
tim10-1 inh: growth inhibitors of tim10-1 mutant yeast. AID 463190. S. cerevisiae tim10-1 ts strain growth, BacTiter-Glo, 24 h. inhibition, % at 20 µM. actives 2.2% (n = 330,000);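 active = inhibition of at least 40%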;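 also: mutant grown at 25 °C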
tim23-1 inh: tim23-1 yeast growth inhibition. S. cerevisiae tim23-1 growth, BacTiter-Glo luminescence, 24 h. inhibition, % at 20 µM. actives 1.3% (n = 330,000). AID 463212;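 active = growth inhibition of the mutant yeast at or above 50%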;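 also: temperature-sensitive mutant grown at 25 °C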
Mdm2 MdmX conf: confirmation of human Mdm2/MdmX interaction inhibitors; shares compounds with Mdm2 MdmX PPI; Mdm2-MdmX binding, luminescent assay; inhibition, % at 8 µM; actives 55% (n = 10,000); in the data active = inhibition above about 40%
FLuc counter: full-length luciferase inhibition in Mdm2/MdmX counter-screen; shares compounds with Mdm2 MdmX PPI; SaOS-2 full-length luciferase counterscreen, luminescence; inhibition, % at 8 µM; actives 77% (n = 6,200);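 active = mean inhibition at 8 µM reaching about 37%, which flags the compound as non-specific, limit read from the data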;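 also: p53-null SaOS-2 cells with luciferase driven by a doxycycline-inducible promoter; compound on cells about two nights before reading with doxycycline added after day one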
Each line names hits and unclear results; the compound was inactive in the other large screens (follow-up assays come after a bar, where shown). Shown are actives, neighbours in structure and some others; about 6.3% of the full set was active somewhere.

Cc1cc(N2CCN(c3ccccc3)CC2)n2cc(-c3ccccc3)nc2n1	none
COc1cc(NC(=O)c2n[nH]c(=O)c3ccccc23)cc(OC)c1	none
c1ccc(-c2nc(NCc3ccco3)c3ccccc3n2)nc1	Mdm2 MdmX PPI 65 | Mdm2 MdmX conf inactive
O=C(c1[nH]ncc1-c1cccc(Br)c1)C1CO1 (centres undefined)	Mdm2 MdmX PPI 50.9 | Mdm2 MdmX conf 43.5 | FLuc counter 50.8
CC12CN3CC(C)(CN(C1)C3c1cc(Br)ccc1O)C2=O (centres undefined)	none
CCOc1ccc(-n2c(C)cc(C(=O)CCl)c2C)cc1	Mdm2 MdmX PPI 94.0 | Mdm2 MdmX conf 55.0 | FLuc counter 87.5
COc1ccc(C(=O)Nc2cc(OC)ccc2OC)cc1	none
CCN1CCN(c2cc(C(C)(C)C)nc3c(-c4ccccc4)c(C)nn23)CC1	Mdm2 MdmX PPI 53.9 | Mdm2 MdmX conf 52.6 | FLuc counter 66.6
CC(=O)c1ccc2c(c1)N(CCCN(C)C)c1ccccc1S2	none (no result: Mdm2 MdmX PPI, TIM10 inh, tim10-1 inh, tim23-1 inh)
Cc1ccccc1-c1csc(C(O)c2cccnc2)n1 (centres undefined)	none (no result: Mdm2 MdmX PPI, TIM10 inh, tim10-1 inh, tim23-1 inh)
O=C(NCCCN1CCCC1=O)C(=O)NCC1OCCN1S(=O)(=O)c1cc(F)ccc1F (centres undefined)	none (no result: Mdm2 MdmX PPI, TIM10 inh, tim10-1 inh, tim23-1 inh)
O=C(CCCN1C(=O)/C(=C/c2ccccc2Cl)SC1=S)NNC(=O)c1ccccc1Cl	Mdm2 MdmX PPI 56 | Mdm2 MdmX conf inactive
O=C(CC1C[C@H](C(=O)N2CCOCC2)[C@@]2(CCC3CCCC3)c3[nH]c4ccccc4c3CCN2C1=O)NCC12CC3CC(CC(C3)C1)C2 (some centres undefined)	Mdm2 MdmX PPI 84.0 | Mdm2 MdmX conf 67.8 | FLuc counter 37.6
Cc1csc(NC(=O)CSc2nnc3c4ccccc4nc(C(C)(C)C)n23)n1	Mdm2 MdmX PPI 68.9 | Mdm2 MdmX conf 60.0 | FLuc counter 56.5
CC(C)(C)NC(=O)C[C@H]1C[C@H](C(=O)N2CCOCC2)[C@@]2(CCC3CCCC3)c3[nH]c4cc(-c5ccco5)ccc4c3CCN2C1=O	Mdm2 MdmX PPI 73.1 | Mdm2 MdmX conf inactive
COc1ccc2c(c1)c(/C=N/Nc1nc3ccccc3[nH]1)c(C)n2C	Mdm2 MdmX PPI 92.8 | Mdm2 MdmX conf inactive | FLuc counter 67.9
CCc1ccc2c(F)cccc2n1	none (no result: Mdm2 MdmX PPI, TIM10 inh, tim10-1 inh, tim23-1 inh)
Cc1ccc(S(=O)(=O)Oc2ccccc2/C=N/NC(N)=S)cc1	Mdm2 MdmX PPI 54 | Mdm2 MdmX conf 56 | FLuc counter 45
Cc1ccc2oc(C(=O)NCc3ccc4c(c3)OCO4)c(C)c2c1	none
CCOC(=O)C1CCN(C(=O)c2cccc(S(=O)(=O)N3CCCc4ccccc43)c2)CC1	none (no result: Mdm2 MdmX PPI, TIM10 inh, tim10-1 inh, tim23-1 inh)
CC1=CC(=O)C(C(C)C)=C/C1=N\OC(=O)c1cccc2nc(C)oc12	Mdm2 MdmX PPI 53.0 | Mdm2 MdmX conf inactive
CC(=O)N1CCC(=NNC(=O)c2cc3ccccc3cc2O)CC1	Mdm2 MdmX PPI 62 | Mdm2 MdmX conf 51 | FLuc counter 58
CCOc1ccc(CCN2C(=O)C(=O)N([C@H](CCCN(C)Cc3ccccc3)CNCc3ccccc3)C[C@@H]2C(C)C)cc1	Mdm2 MdmX PPI 65.9 (no result: MPTP block) | Mdm2 MdmX conf 56.1 | FLuc counter 58.5
COC(=O)Nc1ccc(S(=O)(=O)N2CCCc3ccccc32)cc1	Mdm2 MdmX PPI 54.7 | Mdm2 MdmX conf 48.8 | FLuc counter 56.0
COc1cc(NS(=O)(=O)c2ccc3c(c2)oc(=O)n3C)cc(OC)c1OC	Mdm2 MdmX PPI 57.2 | Mdm2 MdmX conf inactive
CCOC(=O)C1(C)CCCCCN1C(=O)/C=C/c1ccccc1 (centres undefined)	none (no result: Mdm2 MdmX PPI, TIM10 inh, tim10-1 inh, tim23-1 inh)
CCCCC(=O)N(C)c1c(CC)nc2c(OCc3ccccc3C)cccn12	none (no result: Mdm2 MdmX PPI, TIM10 inh, tim10-1 inh, tim23-1 inh)
COc1ccc(OC)c(NC(=O)c2cc(OC(C)=O)cc(C(=O)Nc3cc(OC)ccc3OC)c2)c1	Mdm2 MdmX PPI 56 | Mdm2 MdmX conf inactive
CSc1nc(Oc2ccccc2)c2sccc2n1	none
Nc1sc(-c2ccccc2)cc1C(=O)N1CCNCC1	none (no result: Mdm2 MdmX PPI, TIM10 inh, tim10-1 inh, tim23-1 inh)
CCOC(=O)[C@H]1[C@H]2COc3ccc(Cl)cc3[C@@H]2N2C(=O)c3ccc(Cl)cc3NC(=O)[C@@]12C	Mdm2 MdmX PPI 53.1 | Mdm2 MdmX conf inactive
CC(Oc1cccc(Br)c1)C(=O)NNC(=O)c1ccccn1 (centres undefined)	Mdm2 MdmX PPI 71.7 | Mdm2 MdmX conf 60.5 | FLuc counter inactive
C#Cc1ccc(NC(=O)C2(C)CCN2C(=O)CC(c2ccccc2)c2ccccc2)cc1 (centres undefined)	none (no result: Mdm2 MdmX PPI, TIM10 inh, tim10-1 inh, tim23-1 inh)
Cc1nnc(NC(=O)CCn2c(=O)oc3ccc(Cl)cc32)s1	none
CC(C)NC(=O)C1(C)CN(S(C)(=O)=O)CC(=O)N1C1CCCCCC1 (centres undefined)	none (no result: Mdm2 MdmX PPI, TIM10 inh, tim10-1 inh, tim23-1 inh)
CC1ON=C(c2ccc(F)cc2)NC1=O (centres undefined)	none (no result: Mdm2 MdmX PPI, TIM10 inh, tim10-1 inh, tim23-1 inh)
O=C(Oc1cc(=O)oc2ccccc12)c1ccccc1	none
Cc1coc(NC(=O)CSc2nc(-c3ccncc3)cc(C(F)(F)F)c2C#N)n1	Mdm2 MdmX PPI 52.4 | Mdm2 MdmX conf inactive
CCC(C)(O)c1cnc(CC(C)C)c(=O)n1O (centres undefined)	none (no result: Mdm2 MdmX PPI, TIM10 inh, tim10-1 inh, tim23-1 inh)
COc1ccc(-c2csc3ncnc(NCCO)c23)cc1	Mdm2 MdmX PPI 71 | Mdm2 MdmX conf 59 | FLuc counter inactive
CN(C)CCCN1C(=O)c2cccc3cccc(c23)C1=O	none
COc1ccc(S(=O)(=O)N2CCc3ccccc32)cc1C(=O)Nc1ccc(C(N)=O)cc1	Mdm2 MdmX PPI 97.8 | Mdm2 MdmX conf 60.0 | FLuc counter 66.3
CCSc1nnc(NC(=O)c2cccc(S(=O)(=O)N(C)c3ccccc3)c2)s1	none
CCN1C(C)=CC(=O)[C@@H](O)[C@H]1c1ccccc1Br	none (no result: Mdm2 MdmX PPI, TIM10 inh, tim10-1 inh, tim23-1 inh)
CC(=O)OC[C@@H]1CN(Cc2ccccc2)C[C@H](n2cnc3c(Nc4ccccc4)ncnc32)O1	none (no result: Mdm2 MdmX PPI, TIM10 inh, tim10-1 inh, tim23-1 inh)
COCCCN1C(=O)C(CC(=O)NC2CC2)CC(C(=O)N2CCOCC2)=C1C (centres undefined)	none (no result: Mdm2 MdmX PPI, TIM10 inh, tim10-1 inh, tim23-1 inh)
CCCN(CCC)CCCNC(=O)c1cn(CC)c2ccc(S(=O)(=O)N3CCc4ccccc4C3)cc2c1=O	Mdm2 MdmX PPI 74.8 | Mdm2 MdmX conf inactive | FLuc counter 63.3
CCc1nc2ccc(C(=O)NCCCn3ccnc3)cn2c1N(C)Cc1cccs1	none (no result: Mdm2 MdmX PPI, TIM10 inh, tim10-1 inh, tim23-1 inh)
Cc1ccc(C(=O)Nc2nc(-c3ccccn3)cs2)o1	Mdm2 MdmX PPI 73.7 | Mdm2 MdmX conf 56.4 | FLuc counter 40.0
COc1cc(Cc2cc(OC)c(O)c(OC)c2)cc(OC)c1O	none (no result: Mdm2 MdmX PPI, TIM10 inh, tim10-1 inh, tim23-1 inh)
COc1ccc(C(CCNCc2ccc(N(C)C)cc2)c2ccccc2OC)cc1 (centres undefined)	Mdm2 MdmX PPI 54 | Mdm2 MdmX conf inactive
CCOC(=O)c1oc2ccccc2c1N	none
Cc1cccc(N2CCN(C(=S)Nc3ccc4nc(N5CCN(C)CC5)cc(C)c4c3)CC2C)c1 (centres undefined)	Mdm2 MdmX PPI 88.1 | Mdm2 MdmX conf 60.2 | FLuc counter 64.8
CC(=O)c1ccc(NC(=O)COC(=O)c2c3c(nc4ccccc24)/C(=C\c2cccs2)CCC3)cc1	Mdm2 MdmX PPI 66 | Mdm2 MdmX conf inactive
